ALOX12 inhib: blocks human 12-lipoxygenase activity | 150,000 tested, 0.12% active | purified 12-hLO, xylenol orange hydroperoxide absorbance | Potency, µM (series often up to 57.1 µM), hits mostly inhibitors | AID 1452; also: nearly all actives have a fitted effect of over 55% in size
Target sequence (P18054 whole entry, looked up): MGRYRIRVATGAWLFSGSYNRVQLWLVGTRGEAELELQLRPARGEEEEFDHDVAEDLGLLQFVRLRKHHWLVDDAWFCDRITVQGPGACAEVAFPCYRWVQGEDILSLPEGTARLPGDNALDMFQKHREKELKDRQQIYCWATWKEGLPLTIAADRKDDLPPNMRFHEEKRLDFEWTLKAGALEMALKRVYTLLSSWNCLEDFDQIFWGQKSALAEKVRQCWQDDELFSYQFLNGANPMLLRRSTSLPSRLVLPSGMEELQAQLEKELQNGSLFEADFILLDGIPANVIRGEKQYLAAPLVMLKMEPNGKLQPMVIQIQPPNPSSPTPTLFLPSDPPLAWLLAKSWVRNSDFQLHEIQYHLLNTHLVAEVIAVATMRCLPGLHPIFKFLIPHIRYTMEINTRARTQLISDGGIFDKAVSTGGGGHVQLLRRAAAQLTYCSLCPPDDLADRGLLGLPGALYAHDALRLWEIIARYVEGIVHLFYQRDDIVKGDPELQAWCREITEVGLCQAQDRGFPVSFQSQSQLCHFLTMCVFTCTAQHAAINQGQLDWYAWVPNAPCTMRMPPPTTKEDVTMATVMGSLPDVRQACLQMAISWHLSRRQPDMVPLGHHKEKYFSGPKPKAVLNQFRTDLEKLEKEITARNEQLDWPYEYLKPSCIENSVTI
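150 nM 12hLO, 25 mM Hepes pH 7.0 + 0.01% Triton X-100; cpd preinc 15 min RT; 40 uM arachidonic acid, 30 min RT; Fe-XO 30 min; A573/A405 ratio as read-out.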
IMPase inh: cell-permeable inhibitors of inositol monophosphatase (IMPase) | P97697 | 120,000 tested, under 10 active | inhibition (IP1 accumulation), % at 46.1 µM | CHO-M1 cells, IP1 accumulation, HTRF TR-FRET ratio; active = well fitted curve in the direction sought with a large enough effect in the signal ratio, not every such curve was filed as active; inconclusive = small, poorly fitted or top-dose-only effect, or a change in a side signal; inactive = no such curve, though single readings can be large or run the other way; the % refers to the signal ratio;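 also: cells stimulated with carbachol in lithium chloride buffer; higher means more IMPase inhibition seen as more IP1 and lower FRET ratio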
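The IP-One HTRF competitive assay in carbachol-stimulated CHO-M1 cells quantifies cellular IP1. Compounds spanned up to 46 uM final, and activity is expressed as AC50 from concentration-response fits of the ratio and donor data.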
ALOX15B inhib: blocks human 15-lipoxygenase 2 activity; O15296; purified 15hLO-2, xylenol orange hydroperoxide absorbance; Potency, µM (highest dose often 57.1 µM), most hits filed as inhibitors; 110,000 tested, 0.56% active; AID 881; also: nearly all actives have a fitted effect of over 60% in size
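Enzyme 50 nM, AA 45 uM, 25 mM Hepes pH 7.5 + 0.01% Triton X-100; cpd preinc 15 min RT, rxn 90 min RT; stop/detect with 200 uM XO + 300 uM Fe(II) in 50 mM H2SO4, 30 min; A573/A405.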
PNC inhibitor: perinucleolar compartment assembly inhibition. PC3M PTB-GFP, PNC prevalence imaging, 16 h; hits give low values. activity change (PNC), negative = inhibition, % at 10 µM. 140,000 tested, 3.1% active. AID 2417;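 active = readout at or below -70, meaning at least 70% loss of cells showing the perinucleolar compartment, a nuclear body marking cancer cells; inconclusive = readout between -30 and a set limit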
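Read-out is percentage of cells bearing a perinucleolar compartment, from automated 20x imaging of fixed, Hoechst-stained PC3M PTB-GFP cells. Cells were seeded 4 h, then exposed 16 h to compound (23 nl of library stock) in duplicate plates.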
Large screens that a line does not name were inactive. An excerpt weighted towards active compounds, which were near 3% of everything screened. Unless noted, calls follow the shape of the dose curve; as a rule, active = well fitted curve in the direction sought with a large enough effect; inconclusive = small, poorly fitted or top-dose-only effect, or another doubt; inactive = no such curve, though single readings can be large; an effect the other way counts as inactive or inconclusive.

Oc1cccc(Nc2ccccc2)c1	none (no result: IMPase inh, PNC inhibitor)
O=C(NC(=S)Nc1ccc(S(=O)(=O)N2CCCC2)cc1)c1cccs1	ALOX12 inhib inconclusive (no result: IMPase inh, ALOX15B inhib)
Cc1cccc(C(=O)NC(=S)N2CCc3ccccc3C2)c1	PNC inhibitor -81.9 (no result: IMPase inh, ALOX15B inhib)
CCCCOc1cccc(C2c3c(oc4ccccc4c3=O)C(=O)N2c2ccccn2)c1 (configuration not stated)	none (no result: ALOX12 inhib, ALOX15B inhib, PNC inhibitor)
CS(=O)(=O)NCCOc1ccc(S(=O)(=O)N2CCCc3ccccc32)cc1	none
N#C/C(C(=O)NCc1ccccc1)=C1/SC(Cc2ccc(Cl)cc2)C(=O)N1c1ccccc1 (configuration not stated)	none (no result: IMPase inh, ALOX15B inhib)
CCc1cccc(C)c1NC(=O)C1CCCO1 (configuration not stated)	PNC inhibitor inconclusive
O=C(Oc1ccc2c(c1)OCO2)c1ccc(F)cc1Cl	PNC inhibitor -109
COCCOC(=O)c1c(C)nc(SCC(=O)Nc2ccc(OC)cc2)c(C#N)c1-c1ccco1	PNC inhibitor -111.1
Cc1ccc(C(=O)Nc2cccc(C(=O)O)c2)cc1	none
COc1cccc(C2CC(=O)Nc3cc4c(cc32)OCCO4)c1OC(C)C (configuration not stated)	none
COc1ccccc1C1CC(=O)Nc2cc3c(cc21)OCCO3 (configuration not stated)	PNC inhibitor -100.7
CCOc1ccc(S(=O)(=O)N(CC(=O)N/N=C/c2ccc(-c3ccc([N+](=O)[O-])cc3)o2)c2ccccc2)cc1	ALOX15B inhib 12.6µM
C=CC(C1=CC(=O)C(OC)=CC1=O)c1ccccc1 (configuration not stated)	ALOX15B inhib 20µM (no result: IMPase inh, PNC inhibitor)
COc1ccccc1C(=O)NC(=Nc1nc2ccccc2o1)NC(=O)c1ccccc1OC	PNC inhibitor -82
CCCCC/C=N\NC(=O)Cc1ccc([N+](=O)[O-])cc1	PNC inhibitor -94.6 (no result: ALOX15B inhib)
O=C(O)c1ccc(COc2c(F)c(F)c(F)c(F)c2F)o1	PNC inhibitor -100 (no result: ALOX15B inhib)
O=C(c1ccco1)N1CCN(C(=O)c2ccccc2Oc2ccccc2)CC1	PNC inhibitor -111.6 (no result: IMPase inh, ALOX15B inhib)
Cc1c(C(=O)Nc2ccc3c4c(cccc24)CC3)cccc1[N+](=O)[O-]	none (no result: IMPase inh, ALOX15B inhib)
Cc1occc1C(=O)Nc1sc2c(c1C(N)=O)CCCCC2	none
N#C/C(=C\c1ccc(O)c(O)c1)C(=O)NCCc1ccccc1	ALOX12 inhib inconclusive (no result: PNC inhibitor)
COc1ccc(Cl)cc1C1CC(=O)Nc2cc3c(cc21)OCCO3 (configuration not stated)	none (no result: ALOX12 inhib, ALOX15B inhib, PNC inhibitor)
Cc1cc(C)c(C(N)=O)c(SCC(=O)c2ccc(Cl)cc2)n1	none
N#C/C(=C(/O)COC(=O)CSc1ccc2ccccc2c1)c1nc2ccccc2[nH]1	PNC inhibitor -80 (no result: ALOX15B inhib)
O=C(c1ccco1)N1c2ccccc2Sc2ccccc21	none (no result: ALOX15B inhib)
CN(C)CCN(C)C(=O)c1ccc(-n2c(=O)c(=O)[nH]c3ccccc32)cc1	none (no result: IMPase inh, ALOX15B inhib, PNC inhibitor)
O=C(NC(=S)NCCSc1ccccc1)c1cccnc1	PNC inhibitor -95.1 (no result: IMPase inh, ALOX15B inhib)
C=C1C(=O)C=C2CN(C(=O)c3ccccc3)[C@@](Cc3ccc(F)cc3)(C(=O)OC)[C@@H]12	PNC inhibitor -118.9 (no result: IMPase inh)
Cc1c(NC(=O)C2CCCO2)cccc1[N+](=O)[O-] (configuration not stated)	PNC inhibitor -85.1 (no result: ALOX15B inhib)
CC(C)CCNC(=O)c1ccc(C2SCC(=O)N2Cc2ccco2)cc1 (configuration not stated)	PNC inhibitor -110.0 (no result: ALOX15B inhib)
O=C(CCC(=O)N(CC(=O)NC1CCCC1)Cc1ccc2c(c1)OCO2)Nc1ccccn1	PNC inhibitor -94.0
CCn1c(Cc2ccccc2)nnc1SCC(=O)Nc1cc(C)on1	PNC inhibitor -106.5
COc1cccc(C2C(C(=O)c3cccs3)=C(O)C(=O)N2CCCn2ccnc2)c1OC (configuration not stated)	PNC inhibitor -96
Cc1cc(C)nc(SCC(=O)N/N=C/c2cccn2-c2ccc(O)cc2)n1	PNC inhibitor inconclusive
CC(=O)c1cccc(NC(=O)N2CCc3ccccc3C2)c1	none
NC(=O)CC[C@H](NC(=O)OCc1ccccc1)C(=O)OCc1ccc(Cl)cc1	PNC inhibitor -93 (no result: IMPase inh, ALOX15B inhib)
Cc1noc(C)c1C(=O)N1CCN(CCc2ccccc2)CC1	PNC inhibitor -102.2
O=C(NC(=S)Nc1ccc(N2CCCCC2)cc1)c1cccs1	ALOX12 inhib inconclusive, ALOX15B inhib 20µM, PNC inhibitor inconclusive
Cc1ccc(-n2nnnc2CSc2nnc(-c3ccc(O)cc3)o2)cc1	none (no result: IMPase inh, ALOX15B inhib)
O=C(Cc1cn(Cc2cccc(Cl)c2)c2ccccc12)N1CCCC1	none (no result: ALOX15B inhib)
CCCCCCCCNC(=O)CCNC(=O)c1ccc(C(C)(C)C)cc1	none
Cc1oc2c(c1C(=O)Nc1cccc(C(=O)O)c1)CCCC2	PNC inhibitor -107.7
COc1ccccc1Nc1nc(C2(C)CCC(=O)O2)cs1 (configuration not stated)	none
Nc1cc(Cl)c(N)c(Cl)c1	none (no result: IMPase inh, PNC inhibitor)
CCCc1nc2ccc(NC(=O)c3ccco3)cc2c(=O)n1Cc1ccccc1Cl	PNC inhibitor -100.0 (no result: ALOX15B inhib)
CCOC(=O)c1cccc(NC(=O)CSc2nnc(COc3ccccc3)n2CC)c1	none
O=C(N/N=C/c1c(Cl)cccc1Cl)c1ccc(F)cc1	none
COc1ccc(CN2C(=O)c3ccccc3C(/C=N\OCc3ccc(C)cc3)C2=O)cc1 (configuration not stated)	none (no result: ALOX15B inhib)
CCN(CC)C(=O)CSc1nnc(CCN)o1	PNC inhibitor -81.7
COc1cc(C2c3c(oc4ccc(C)cc4c3=O)C(=O)N2Cc2ccccc2)ccc1O (configuration not stated)	none (no result: ALOX12 inhib, ALOX15B inhib, PNC inhibitor)
Cc1nc2ccccc2c(=O)n1NS(C)(=O)=O	PNC inhibitor -112
C/C(=N/NC(=O)c1ccoc1C)c1ccc(NC(=O)C2CCCC2)cc1	PNC inhibitor -86.9 (no result: IMPase inh, ALOX15B inhib)
Cc1cc(C)cc(OCc2ccc(C(=O)O)o2)c1	PNC inhibitor inconclusive
Cn1c(COc2ccccc2)nnc1SCc1cc(=O)[nH]c2ccccc12	PNC inhibitor -107
COc1ccc(CNc2ncnc(N)n2)cc1	PNC inhibitor -100.7
CCC(=O)Nc1cccc2c1C(=O)N(C)C2=O	PNC inhibitor -111.1 (no result: ALOX15B inhib)
COC(=O)C1=C(C)NC(C)=C(C(=O)OC)C1c1cc2ccc(C)cc2[nH]c1=O	none
COC(=O)c1c(NC(=O)c2nn(C)cc2Cl)sc2c1CCCC2	PNC inhibitor -92.3 (no result: ALOX15B inhib)
Cc1nnsc1SCCNC(=O)c1c(F)cccc1F	PNC inhibitor -81.5
CCCCCCCC[n+]1cccc(C(=O)N(CC)CC)c1	PNC inhibitor -123.8 (no result: IMPase inh, ALOX15B inhib)
COc1ccc(-c2csc(-c3cc4ccccc4oc3=N)n2)cc1	PNC inhibitor -93.2 (no result: ALOX15B inhib)
COc1cc(C2CC(=O)Oc3ccc(O)cc32)cc(OC)c1OC (configuration not stated)	none (no result: IMPase inh, PNC inhibitor)
